Test results published in PubChem BioAssay (NCI).
This is part of a sample that, as a whole, favours compounds with a hit. Of some 83,000 tested, about 20% had one in any assay.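 Cell lines were cultured in 96-well plates, exposed to a single compound concentration, and assessed for percent growth 48 hours later.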 Calls of active or inactive are those of the source.

What follows are compounds tested on SR leukemia (assay: NCI-60 one-dose screen, 48 h (100 = growth as untreated, 0 = no growth, -100 = all killed)). Conditions: 10 µM unless noted.
Description: Growth inhibition of the SR human tumor cell line is measured as a screen for anti-cancer activity. Cells are grown in 96 well plates and exposed to the test compound for 48 hours. Compounds are tested at a single concentration, which is 10^-5 M for most compounds. The reported endpoint is percent growth (GI% or GIPRCNT), where numbers from 0 - 100% represent growth inhibition, and numbers from -100% - 0 represent cell death. For example, a value of 40 represents 60% growth inhibition. A value of 0 means no net growth occurred over the course of the experiment. A value of -40 indicates 40% of cells at the beginning of the experiment died by the end of the experiment. A value of -100 means all cells are dead at the end of the experiment.
NCI-60 Human Tumor Cell Lines Screen was performed using the standard one-dose NCI protocol, which is described in more detail at https://dtp.cancer.gov/discovery_development/nci-60/default.htm.
Compounds with GIPRCNT values below 10 were considered active. Activity score was based on GIPRCNT using the following formula: […]
Score is 0 for GIPRCNT values of 100 or above, 50 for GIPRCNT values of 0, and 100 for GIPRCNT values of -100.

SMILES | growth
Cc1cn(-c2cc(NC(=O)c3cncc(C#Cc4c(N)ncc5ccc(F)cc45)c3)cc(C(F)(F)F)c2)cn1 | 51.4% (inactive)
COc1ccc(Cn2cc3c(c2-c2ccccc2)CCc2cnoc2-3)cc1 | 29.9% (inactive)
CCOC(=O)c1[nH]c2c(c1C)-c1[nH]c(=O)c(S(=O)(=O)c3ccccc3)cc1SC2 | 39.4% [100 µM] (inactive)
O=C(c1c[nH]c2ccccc12)c1n[nH]c(=S)n1-c1cccc(Br)c1 | 76.8% (inactive)
Cc1nnc(-c2ccc3c(c2)nc(/C=C/c2ccccc2)n3C2CCCCC2)o1 | 46% (inactive)
CN1CCN(c2ccc3nc4c(nc3c2C(F)(F)F)C(=O)c2ncccc2C4=O)CC1 | -27.2% (active)
O=C(Cn1nnc2ccccc21)N/N=C/c1c[nH]c2ccccc12 | 18.3% (inactive)
Cc1nn(-c2ccccc2)c(N)c1N=C1NC(=O)/C(=C/c2ccc(Br)cc2)S1 | 36.8% (inactive)
CC(=O)OC(c1ccccc1)C1CCOC1=O (stereo not given) | 122% (inactive)
CCN1C(=O)N(CC)C2C1NC(=S)N2/N=C/c1ccc(OC)cc1 (stereo not given) | 24.1% (inactive)
CCN1CCN(CC(=O)Nc2ccc(-c3cn4c(n3)sc3cc(Oc5ccnc(C(=O)NC)c5)ccc34)cc2)CC1 | -16.9% (active)
O=C(Nc1cnc(Nc2ccc(N3CCOCC3)nc2)nc1Oc1ccc(C(F)(F)F)cc1)c1ccncc1 | 19.3% (inactive)
O=C(CN1CCN(c2cc3c(cc2F)c(=O)c(C(=O)O)cn3C2CC2)CC1)N/N=C/c1ccco1 | 92.9% (inactive)
Nc1ccc(-c2csc(-n3[nH]c(=O)ccc3=O)n2)cc1 | 102% (inactive)
Cc1cccc(N2CCC(=O)NC2=S)c1 | 121% (inactive)
COc1cccc(-c2cc(-c3cccc(Cl)c3)c(C#N)c(=O)[nH]2)c1 | 45.5% (inactive)
CCN(CC)CCN1C(=O)c2cccc3c(/C=C/CN4C(=O)c5cccc6cccc(c56)C4=O)ccc(c23)C1=O | 38.6% (inactive)
CN1CCN(CCOc2ccc(-c3cnc4c(-c5cccc(F)c5F)cnn4c3)cc2)CC1 | -1.72% (active)
COc1ccc(C(=O)Cn2c(C(=O)c3ccc(OC)cc3)nc3ccccc32)cc1 | 16.4% (inactive)
CN1CCN(Cc2ccc(NC(=O)c3cncc(C#Cc4cnc(N)c5ncccc45)c3)cc2C(F)(F)F)CC1 | 12.4% (inactive)

SMILES | growth
Cc1ccc(-c2csc(NC(=O)c3ccccc3CN3C(=O)c4ccccc4C3=O)n2)cc1 | 103% (inactive)
COc1ccc(/C(C)=C(/c2ccc(OCCCN(C)C)cc2)c2ccc(OC(=O)c3ccccc3)cc2)cc1 | 9.15% (active)
O=C(NC(Cc1nnc2n(Cc3ccccc3)c(=O)c3c4c(sc3n12)CCCC4)c1ccccc1)c1ccccc1 (stereo not given) | 104% (inactive)
Cc1n[nH]c2ccc(Br)cc2c1=O | 100% (inactive)
C=C(C)[C@@H]1CCC[C@]2(C(=O)N3CCN(C)CC3)CC[C@]3(C)[C@@H](CC[C@@H]4[C@@]5(C)CC/C(=N\NC(=O)c6ccncc6)C(C)(C)[C@@H]5CC[C@]43C)[C@@H]12 | 7.99% (active)
Cc1ccc2nc(-c3ccc(C(=O)NNC(=S)Nc4ccccc4)cc3)[nH]c2c1 | 88.6% (inactive)
COc1cc(-c2nc3cc(Cl)c(Cl)cc3[nH]2)ccc1OCC(=O)N=Nc1c(O)[nH]c2ccc(Cl)cc12 | -30.7% (active)
CCOC(=O)C(Cc1ccc(OC)cc1)C(=O)OCC | 11.6% (inactive)
CC1(C)NCCC[C@]2(C)[C@H]3CC[C@H]4[C@H]5[C@H](C(=O)/C=C/c6cccnc6)CCC[C@]5(CO)CC[C@@]4(C)[C@]3(C)CC[C@@H]12 | -24.6% (active)
C[C@H](C(=O)N(CCc1ccc(Cl)c(Cl)c1)Cc1cncs1)[C@@H]1CC[C@H](C[C@H](C)n2cc(CN3CCC(c4ccc(Cl)cc4)CC3)nn2)O1 | -44.7% (active)
CC/C=C\C[C@H](O)C/C=C1/C(=O)C=C[C@@H]1C/C=C\CCCC(=O)O | 10.3% (inactive)
N[C@H]1CCC[C@@H]1NCCCCN1C(=O)c2cccc3cc([N+](=O)[O-])cc(c23)C1=O | -6.77% (active)
CCN1CCN(CCNc2nccc(-c3c(-c4ccc(F)c(OC)c4)nc4sccn34)n2)S1(=O)=O | 45.3% (inactive)
O=S(=O)(NCCCNc1nccc(-c2c(-c3cccc(F)c3)nc3occn23)n1)c1ccc(F)cc1 | 53.8% (inactive)
Cc1ccc(-c2csc(N(C(=O)N3CCN(c4cc5c(cc4F)c(=O)c(C(=O)O)cn5C4CC4)CC3)c3ccccc3)n2)cc1 | 20.2% (inactive)
C=C(c1ccc(OC)c(/C=C/C(=O)c2ccc3c(c2)OCO3)c1)c1cc(OC)c(OC)c(OC)c1 | 6.41% (active)
Clc1ccc(-c2cc(-c3ccccc3)nc(NCCNc3ccnc4cc(Cl)ccc34)n2)cc1 | 29.2% (inactive)
Cc1ccc(-c2nc(N3CCNCC3)c3oc(-c4ccc(C)cc4)nc3n2)cc1 | -49.2% (active)
CC1=C(C(=O)Nc2ccccc2)C(c2ccc3c(c2)OCO3)NC(=S)N1 (stereo not given) | 99.2% (inactive)
Cc1nc2sc(C(=O)Nc3cccc(Br)c3C)c(N)c2cc1C(O)c1ccccc1 (stereo not given) | 7.47% (active)
